High-throughput results deposited in PubChem BioAssay by several laboratories.
A selection: hits, their analogues and other compounds. The true share with any hit is near 27%.
CYP2C9 activ = CYP2C9 (human) activation; P11712; recombinant CYP2C9, luciferin-H conversion, luminescence; stronger effect = higher value; factor 1 = untreated enzyme, 0 = blocked; activation factor at 5 µM; hit rate 1.4% among 96,000; AID 1024;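 active means activation factor of 2 or more for CYP2C9 at a 5 µM dose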
Cav3 T inh = human Cav3.2 channel inhibition, primary screen. Cav3.2-expressing cells, Fluo-4 calcium fluorescence FDSS; stronger effect = lower value. B-score at 10 µM. hit rate 4% among 100,000;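 active means single-dose well whose peak fluorescence ratio is a statistical outlier from its plate by either plate-standardised score or position-corrected B-score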
CYP2C19 activ = activators of human cytochrome P450 2C19. P33261. recombinant CYP2C19, luciferin-H EGE luminescence; stronger effect = higher value; 0 = fully inhibited enzyme, 1 = untreated enzyme. activation factor at 5 µM. 96,000 tested, under 10 active. AID 1025;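 active means activation factor of at least 2 at 5 µM in the primary screen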
Target sequence (P33261 whole entry, looked up): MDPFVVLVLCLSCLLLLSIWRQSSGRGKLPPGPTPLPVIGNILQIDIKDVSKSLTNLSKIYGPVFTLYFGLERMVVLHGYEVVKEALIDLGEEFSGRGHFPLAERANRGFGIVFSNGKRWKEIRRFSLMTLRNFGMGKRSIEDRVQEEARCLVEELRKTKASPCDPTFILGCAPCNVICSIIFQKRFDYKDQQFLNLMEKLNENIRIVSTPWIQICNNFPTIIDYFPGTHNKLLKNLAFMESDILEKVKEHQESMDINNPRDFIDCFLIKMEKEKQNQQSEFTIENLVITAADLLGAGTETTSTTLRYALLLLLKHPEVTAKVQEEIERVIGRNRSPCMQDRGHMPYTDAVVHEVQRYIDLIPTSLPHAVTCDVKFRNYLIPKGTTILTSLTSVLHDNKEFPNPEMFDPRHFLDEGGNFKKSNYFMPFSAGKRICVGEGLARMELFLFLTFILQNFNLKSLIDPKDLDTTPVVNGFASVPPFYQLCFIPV
CYP2C19 inh = human CYP2C19 inhibition; P33261; CYP2C19 Supersomes, luciferin-H EGE luminescence, 30 min; inhibition, % at 5 µM; hit rate 21% among 96,000; AID 778;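 active means CYP2C19 inhibition above a set limit at 5 µM in the primary screen, cut at about 50% in these data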
CYP2C9 inhib = blocks human cytochrome P450 2C9 | inhibition, % at 5 µM | P11712 | CYP2C9 Supersomes, luciferin-H conversion, luminescence | hit rate 20% among 96,000;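 active means blocking of liver enzyme CYP2C9 beyond about 50% at 5 µM, limit read from the data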
PTK2B oligo ant = blocks oligomerization of human Pyk2 in cells; Q14289; Q293 cells, Pyk2 FERM NanoBiT luminescence; stronger effect = lower value; z-score (the deposit names both 25 µM and 10 µM); hit rate 0.83% among 99,000;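 active means Z-score of -3 or lower, scaled per plate to the spread of control and sample wells; inactive means z-score above -3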;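 further: negative z-score means lost luminescence so less FERM oligomerization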
Large screens that a line does not name were inactive.

COc1cccc(C2NC(=O)N(CCCC(=O)O)C(C)=C2C(=O)OCc2ccccc2)c1 (stereo not drawn)	none (no result: CYP2C9 activ, CYP2C19 activ, CYP2C19 inh, CYP2C9 inhib, PTK2B oligo ant)
O=C(OCCN=C1NS(=O)(=O)c2ccccc21)c1ccncc1	CYP2C9 inhib 77.6
O=C(NC1CCCCCCC1)c1c(O)c2ccccc2[nH]c1=O	none
OC(CN1CCN(c2ccccc2)CC1)c1c[nH]c2ccccc12 (stereo not drawn)	CYP2C19 inh 57
Cc1ccc(S(=O)(=O)NC2=NCCC2)cc1	none
CCC(c1nnnn1Cc1ccc(F)cc1)N(CCCO)Cc1cc2cc3c(cc2[nH]c1=O)OCO3 (stereo not drawn)	CYP2C19 inh 55.0
N#CC1=C(N)SC(N)=C(C#N)C1CCC1CCCCC1	none (no result: PTK2B oligo ant)
Cc1ccc(-c2nnc(Cc3ccc(Cl)cc3)o2)cc1	none (no result: PTK2B oligo ant)
Cc1ccccc1Cn1cc(S(=O)(=O)CC(=O)Nc2nccs2)c2ccccc21	none (no result: CYP2C9 activ, CYP2C19 activ, CYP2C19 inh, CYP2C9 inhib)
COC(=O)c1ccc(CSc2nc3ccccc3c(=O)n2Cc2ccco2)o1	CYP2C19 inh 97, CYP2C9 inhib 100
CN(CC(=O)N1CCN(c2ccccc2F)CC1)S(=O)(=O)c1cnc[nH]1	CYP2C19 inh 99, CYP2C9 inhib 100
Cc1nc(SCC(=O)NC(C)(C#N)C2CC2)c2c(-c3cccs3)csc2n1 (stereo not drawn)	none (no result: CYP2C9 activ, Cav3 T inh, CYP2C19 activ, CYP2C19 inh, CYP2C9 inhib)
CCN(CC)c1nc2c(s1)C(=O)CC(C)(C)C2	none
CCOC(=O)c1c(NC(=O)Cc2cccs2)sc(C(=O)NC2CCCC2)c1C	none
CC(=NCCN1CCNCC1)C1=C(O)CC(C)(C)CC1=O	none
CC(C)(C)NC(=O)Cn1c(SCC(=O)NC2CCCCC2)nc2ccccc21	none
COc1ccc(-n2c(-c3ccc(F)cc3)cnc2SCC(=O)NCc2ccco2)cc1	Cav3 T inh -5.7, CYP2C19 inh 92, CYP2C9 inhib 94
CCc1c(C)c2c(C)nn(-c3ccccc3)c2oc1=O	none (no result: CYP2C9 activ, CYP2C19 activ, CYP2C19 inh, CYP2C9 inhib)
c1ccc2nc(N3CCCC3)c(N3CCCC3)nc2c1	none
CCn1c(SCC(=O)Nc2oc(-c3ccccc3)c(-c3ccccc3)c2C#N)nnc1-c1ccncc1	CYP2C19 inh 58, CYP2C9 inhib 78
c1cc2c(cc1Cn1cnnn1)OCO2	CYP2C9 inhib 56
N#Cc1nn(-c2ccccc2)nc1N1CCCCC1	CYP2C9 inhib 50.7 (no result: Cav3 T inh)
O=C1C2C3C=CC(C2C(=O)N1CCCO)C1C2C(=O)N(CCCO)C(=O)C2C31 (stereo not drawn)	none
c1ccc(-c2nc3cc4ccccc4cc3[nH]2)nc1	CYP2C19 inh 80
C=CCn1c(SC(CCO)C(=O)NCc2ccco2)nc2sc3c(c2c1=O)CCC3 (stereo not drawn)	CYP2C9 inhib 56
CC(=O)c1ccc(N2CCN(C(=O)COc3ccc(F)cc3)CC2)c(F)c1	CYP2C19 inh 53
CCCCn1nnnc1SCC(=O)c1cc(Cl)ccc1OC	CYP2C9 activ 2, CYP2C19 inh 74.5
Cc1ccnc(N2C(=O)c3ccccc3C2O)c1 (stereo not drawn)	CYP2C19 inh 50.0 (no result: PTK2B oligo ant)
CCOC(=O)CCn1cc(F)c(=O)n(Cc2ccccc2)c1=O	CYP2C19 inh 52
Cc1ccccc1OCCn1c(=O)sc2ccccc21	none (no result: CYP2C9 activ, CYP2C19 activ, CYP2C19 inh, CYP2C9 inhib)
CCc1ccc(CCOc2ccc(CC3SC(=O)NC3=O)cc2)nc1 (stereo not drawn)	none (no result: CYP2C9 activ, CYP2C19 activ, CYP2C19 inh, CYP2C9 inhib, PTK2B oligo ant)
O=C(NCc1ccncc1)Nc1ccc(F)cc1	CYP2C19 inh 92.2, CYP2C9 inhib 79.4
Cc1ccc(C(=O)CC2(O)C(=O)N(C)c3ccc(Br)cc32)c(C)c1 (stereo not drawn)	CYP2C19 inh 62, CYP2C9 inhib 55 (no result: PTK2B oligo ant)
O=C(CCNS(=O)(=O)c1cccc2nsnc12)N1CC(=O)N(CCc2ccccc2)C(=O)C1	none (no result: Cav3 T inh)
Cc1ccc(N2CCN(c3ccc(C)cc3)C2c2ccncc2)cc1	CYP2C19 inh 88, CYP2C9 inhib 71
O=C(O)COc1ccccc1C1C2C(=O)N(c3ccc(F)cc3)C(=O)C2ON1c1ccccc1 (stereo not drawn)	CYP2C9 inhib 54
CNC(=O)CC(C(=O)O)c1ccc(OCC(C)C)cc1 (stereo not drawn)	none (no result: Cav3 T inh)
O=C(Nc1ccc2c(c1)OCCO2)C1CCCN(S(=O)(=O)c2cccnc2)C1 (stereo not drawn)	none (no result: PTK2B oligo ant)
ONC(=Nc1ccccc1)c1ccc(Cl)cc1	CYP2C19 inh 89.9
